Reference: ChEMBL document CHEMBL3988442, “University of Dundee, Small-Polar-MMV Screening Library” (2021)
Several values for one entry are separate records, joined by “and”; a condition that tells them apart may be missing. Equal values may be shown once. About 290 (0.85%) of roughly 34,000 compounds showed an effect of 50% or more. Many of the other results were omitted from the sample, so strong results are more common in it than they were.

System: Plasmodium falciparum
Experiment: Plasmodium falciparum sporozoite viability assay
Format: functional, organism-based
Set-up: scale not given: in the data most compounds retested in dose-response had high values

In the case of c1ccc(-c2ccc(CN3CCOC(Cn4cncn4)C3)cc2)cc1 (configuration not stated), the “Percent Effect” value is reported as -3.122%.
For CC(C)c1nc2c(n1C)CCN(Cc1nc(-c3cccs3)no1)C2, the “Percent Effect” value (10 mM as filed; unlikely as a test dose) was 44.7% and 61.16% and 58.76%.
With CN(C)CCOCC1CN(Cc2ccc(F)cc2)Cc2nnn(C)c21.O=C(O)C(F)(F)F.O=C(O)C(F)(F)F (configuration not stated) the “Percent Effect” value was 3.947%.
For CCn1c(C)nc2cc(NC(=O)CC3CCCCO3)ccc21 (configuration not stated), the “Percent Effect” value (10 mM as filed; unlikely as a test dose) was 43.93% and 40.46% and 65.03%.
In the case of CN1CCN(C2CCN(c3ccnc(-c4ccccc4)n3)CC2)C1=O, the “Percent Effect” value (10 mM as filed; unlikely as a test dose) is reported as -12.56% and 9.01% and -14.11%.
CN1CCN(Cc2ccc(-c3ccc(C(N)=O)cc3)nc2)CC1 was tested, and the “Percent Effect” value (10 mM as filed; unlikely as a test dose) was -29.68% and -21.28%.
In the case of O=C(O)c1cccc(S(=O)(=O)N2CCOc3ccccc32)c1, the “Percent Effect” value is reported as 8.824%.
In the case of c1csc(-c2noc(CN3CCCC3Cn3cccn3)n2)c1 (configuration not stated), the “Percent Effect” value (10 mM as filed; unlikely as a test dose) is reported as -21.92% and -8.385% and -5.28%.
In the case of O=C(Cc1cn2ccsc2n1)N1CCCC(n2ccnc2)C1 (configuration not stated), the “Percent Effect” value is reported as 9.411%.
CNCC(=O)N[C@H]1CN(c2nc(C)c3c(n2)CCCC3)C[C@@H]1C1CC1 was tested, and the “Percent Effect” value (10 mM as filed; unlikely as a test dose) was 74.85% and 85.09%.
For CCN(CC1CCOC1)C(=O)c1ccccc1S(=O)(=O)CC (configuration not stated), the “Percent Effect” value was 6.872%.
For Cc1nccn1CCCC(=O)N1CCCC(c2noc(C(C)C)n2)C1 (configuration not stated), the “Percent Effect” value was 1.926%.
Cc1csc(NC(=O)[C@@H]2C[C@H]3[C@H](CCN3c3ncccn3)O2)n1.O=C(O)C(F)(F)F was tested, and the “Percent Effect” value was 2.312%.
For CC(=O)c1cnc(N(C)Cc2cnc3ccccc3n2)nc1C, the “Percent Effect” value (10 mM as filed; unlikely as a test dose) was -14.78% and -20.36%.
CC(=O)N1CC(c2ccnc(Nc3ccc(C)cn3)n2)C1 was tested, and the “Percent Effect” value (10 mM as filed; unlikely as a test dose) was 15.77% and 8.208% and 11.03%.
For CN1CCCC1CCn1ccnc1-c1nc(-c2ccccc2)no1 (configuration not stated), the “Percent Effect” value (10 mM as filed; unlikely as a test dose) was 77.95% and 70.89%.
For Cc1cc(Cc2cccc(C(F)(F)F)c2)cc(C2CCCNC2)n1 (configuration not stated), the “Percent Effect” value was 4.537%.
For CN(C)CC1CN(Cc2nc(-c3ccccn3)no2)CCO1 (configuration not stated), the “Percent Effect” value was 24.23%.
With CC(=O)Nc1nc(C(=O)N2CCCC(c3cc(C)[nH]n3)C2)cs1 (configuration not stated) the “Percent Effect” value was 3.993%.
In the case of Cc1nc(CN2CCC2(CCCc2ccccn2)C(=O)N(C)C)co1 (configuration not stated), the “Percent Effect” value is reported as 12.32%.
With CCN(C(=O)c1cnc(-c2ccc3c(c2)OCO3)s1)C1CC1 the “Percent Effect” value (10 mM as filed; unlikely as a test dose) was -15.93% and -34.81%.
For O=C(Nc1ccc(Cl)cc1)c1nn(C2CCS(=O)(=O)C2)c2c1CCCC2 (configuration not stated), the “Percent Effect” value (10 mM as filed; unlikely as a test dose) was -17.96% and -20.43%.
With Cn1cnc2c1CCN(Cc1csc(-c3ccccc3F)n1)C2 the “Percent Effect” value (10 mM as filed; unlikely as a test dose) was 76.94% and 88.44% and 75.64%.
In the case of Cc1cccc(NC(=O)c2cncc(C3CCNCC3)n2)n1, the “Percent Effect” value is reported as 3.261%.
In the case of CC(C)OCCCN(Cc1ccncc1)Cc1cc(F)cc(F)c1.Cl, the “Percent Effect” value is reported as 11.64%.
For CCc1n[nH]c(C2CN(Cc3nnc(C4CC4)o3)CCO2)n1 (configuration not stated), the “Percent Effect” value was 4.502%.
In the case of CC(NC(=O)NCCCn1cncn1)c1ccc2c(c1)CC(=O)N2 (configuration not stated), the “Percent Effect” value is reported as 3.485%.
In the case of CC(=O)Nc1nc2c(s1)C1(CCN(C)CC1)Nc1ccccc1S2, the “Percent Effect” value is reported as 12.96%.
Cc1ccc(CNC2CCCN(Cc3noc(C4CC4)n3)C2)s1 (configuration not stated) was tested, and the “Percent Effect” value was 14.12%.
In the case of CCc1ocnc1C(=O)N1CCCC1c1noc(C(C)C)n1 (configuration not stated), the “Percent Effect” value is reported as -5.615%.
For Cc1ccc(Nc2nccc(C3CCN(C(=O)CO)C3)n2)nc1 (configuration not stated), the “Percent Effect” value (10 mM as filed; unlikely as a test dose) was -6.369% and -30.39% and -30.26%.
CC(=O)NC1CCCN(C(=O)CNc2cc(Cl)cc(Cl)c2)C1 (configuration not stated) was tested, and the “Percent Effect” value was -3.441%.
For Cc1nc(Nc2cnccn2)cc(C2CCN(c3ncccn3)C2)n1 (configuration not stated), the “Percent Effect” value was 4.755%.
With Cc1nc(-c2nc(C(=O)N3CCOCC3)c3ccccn23)cn1C(C)C the “Percent Effect” value (10 mM as filed; unlikely as a test dose) was 54.88% and 55.7%.
In the case of O=C(Cn1cccc2cc(-c3ccc(F)cc3)nc1-2)N1CCC(O)CC1, the “Percent Effect” value is reported as -1.811%.
With Cc1nc(-c2nnc[nH]2)sc1C(=O)N1CCCC1c1ccsc1 (configuration not stated) the “Percent Effect” value was 7.018%.
CN1CCCc2cc(CNC(=O)c3cc[n+]([O-])cc3)ccc21 was tested, and the “Percent Effect” value was 8.46%.
For CCN(CC)S(=O)(=O)c1cc2c3c(c1)c(C)cc(=O)n3CC2, the “Percent Effect” value was 16.61%.
In the case of CCc1nc(CC(=O)N2CCCCC2Cn2cccn2)cs1 (configuration not stated), the “Percent Effect” value is reported as 3.352%.
For CN(CC1(CO)CCCC1)c1nc2c(c(=O)[nH]1)Cc1ccccc1OC2, the “Percent Effect” value (10 mM as filed; unlikely as a test dose) was 63.62% and 42.71%.
In the case of CS(=O)(=O)CCCNC(=O)Nc1sc2ccccc2c1Cl, the “Percent Effect” value (10 mM as filed; unlikely as a test dose) is reported as -22.09% and -10.77% and -17.84%.
In the case of Cc1nc(N(CCC(N)=O)Cc2ccccc2)c2nc(C)oc2n1, the “Percent Effect” value is reported as 2.982%.
For CCOc1ccc(C#N)cc1NCC(=O)NC(=O)Nc1ccccc1, the “Percent Effect” value was -20.07%.
With Cl.c1cnc(N2CCCC(NCc3cccc4c3OCCO4)C2)nc1 (configuration not stated) the “Percent Effect” value was -3.04%.
For CS(=O)(=O)NCc1cc(-c2cc(F)cc(F)c2)nc(N2CCCC2)n1, the “Percent Effect” value was 13.63%.
In the case of Cc1cc(-c2cnc(N3CCNC(=O)C3)nc2-c2sccc2C)on1, the “Percent Effect” value is reported as 7.472%.
In the case of COc1cccc(-n2nnc(C(=O)N3CCN(C(C)=O)CC3)c2C)c1, the “Percent Effect” value is reported as 6.024%.
For CCOc1ccnc(N[C@@H](Cc2ccccc2)C(N)=O)n1, the “Percent Effect” value was 0.8772%.
CC(C)COCc1cncc2c1CCN(C(=O)c1cscn1)C2.O=C(O)C(F)(F)F was tested, and the “Percent Effect” value was 5.063%.
For O=C(NCCc1cc(N2CCOCC2)nc(NC2CC2)n1)C1CCCO1 (configuration not stated), the “Percent Effect” value was 11.42%.
In the case of COc1ccc(Br)c(C(=O)NCC2CC2)c1, the “Percent Effect” value is reported as 3.186%.
In the case of COCCOc1ccc(S(=O)(=O)Nc2cccc(O)c2F)cc1C, the “Percent Effect” value (10 mM as filed; unlikely as a test dose) is reported as 65.91% and 54.13%.
With CC(C)Cc1nc(CO)n(-c2ccc3c(c2)OCCO3)n1 the “Percent Effect” value (10 mM as filed; unlikely as a test dose) was 46.72% and 37.75%.
For COCCC(=O)N1CC[C@@H](N(C)C)[C@@H]1Cc1ccccc1, the “Percent Effect” value was -9.112%.
With Cc1cc(CN2CCN(C(=O)NCc3csc(C)n3)CC2)on1 the “Percent Effect” value was -16.07%.
For CCC(=O)N1CCCC1(C)c1nc(C)no1 (configuration not stated), the “Percent Effect” value was 15.01%.
In the case of CC1COCCN1C(=O)COc1ccc(Oc2ccccn2)cc1 (configuration not stated), the “Percent Effect” value (10 mM as filed; unlikely as a test dose) is reported as 62.7% and 63.29% and 47.53%.
In the case of Cl.Clc1ccccc1CN1CCc2nc(C3CCCNC3)ncc2C1 (configuration not stated), the “Percent Effect” value is reported as 2.109%.
NC(=O)CC1CCN(C(=O)NCc2ccc(-c3ccn[nH]3)cc2)CC1 was tested, and the “Percent Effect” value was 2.866%.
For CNc1nc(N2C[C@H](NC(=O)CCOC)[C@@H](C3CC3)C2)nc2c1CCC2, the “Percent Effect” value (10 mM as filed; unlikely as a test dose) was -17.73% and -19.53%.
With COc1cccc(CN2CCCCCC2c2sccc2C)c1O (configuration not stated) the “Percent Effect” value (10 mM as filed; unlikely as a test dose) was 49.38% and 41.71%.
In the case of Cc1nc(C2CN(C)CCO2)cc(N2CCSCC2)n1 (configuration not stated), the “Percent Effect” value is reported as -0.8223%.
In the case of Cc1cc(C)n(C2CN(CCC(=O)NC3CCCCC3)C2)n1, the “Percent Effect” value is reported as -0.4038%.
In the case of CCCNC(=O)Cn1nc(C(C)C)c2cnn(C(C)(C)C)c2c1=O, the “Percent Effect” value is reported as -2.007%.
COC(=O)Nc1ccc(CNc2cncc(-n3cccn3)n2)cc1 was tested, and the “Percent Effect” value was -0.1023%.
With Cc1ccnc(NC(=O)c2ccc(C)o2)c1 the “Percent Effect” value (10 mM as filed; unlikely as a test dose) was -40.27% and -55.88%.
Cc1nn(CC(C)C)c(N(C)C)c1CNCc1ccccc1CO was tested, and the “Percent Effect” value was 9.702%.
With CCCOC(=O)N1CCn2nc(-c3nc4ccccc4n3C)cc2C1 the “Percent Effect” value (10 mM as filed; unlikely as a test dose) was 47.05% and 19.27%.
With CN1CCn2nc(-c3nc4ccccc4n3C)cc2C1 the “Percent Effect” value (10 mM as filed; unlikely as a test dose) was 21.76% and 43.98%.
In the case of Cn1cc(N2CCCC(NCc3cccc4c3OCCCO4)C2)cn1 (configuration not stated), the “Percent Effect” value is reported as 11.2%.
For COCCS(=O)(=O)N(Cc1cscn1)c1ccccc1, the “Percent Effect” value was 1.643%.
CC(=O)N1CCC(CCc2ccnc(NC(=O)c3ccccn3)c2)CC1 was tested, and the “Percent Effect” value (10 mM as filed; unlikely as a test dose) was 74.38% and 72.77% and 65.08%.
In the case of COc1cccc(OCC2CCCN(C(=O)c3cnc(C)nc3O)C2)c1 (configuration not stated), the “Percent Effect” value is reported as -6.706%.
Cc1c(C)n2c(SCC(=O)N3CCCCCC3)nnc2[nH]c1=O was tested, and the “Percent Effect” value (10 mM as filed; unlikely as a test dose) was -20.75% and -26.48%.
In the case of CN(C)C(=O)NCC1CC2(CO1)CN(c1nncs1)C2 (configuration not stated), the “Percent Effect” value is reported as 9.107%.
CCn1cc(NC(=O)Nc2ccc3c(c2)OCCO3)cn1 was tested, and the “Percent Effect” value (10 mM as filed; unlikely as a test dose) was 64.15% and 57.73% and 68.6%.
In the case of CN(C)c1ccc(C(=O)N2CCCN(Cc3cnn(C)c3)CC2)nn1, the “Percent Effect” value is reported as -1.596%.
COc1cc(N2C[C@@H]3COC[C@]3(COCc3ccccn3)C2)ncn1.O=C(O)C(F)(F)F.O=C(O)C(F)(F)F was tested, and the “Percent Effect” value was 7.967%.
For Cc1ccc(OCCN(C)C(=O)CCCC(N)=O)c(C)c1, the “Percent Effect” value was -6.308%.
In the case of CS(=O)(=O)NC1CCCN(C(=O)NCc2ccoc2)C1 (configuration not stated), the “Percent Effect” value is reported as 4.932%.
For CC(C)c1n[nH]c(C2CN(C(=O)c3cc(C4CC4)on3)CCO2)n1 (configuration not stated), the “Percent Effect” value was -9.758%.
CCc1n[nH]c(C(=O)NCCn2ccnc2C)c1C was tested, and the “Percent Effect” value (10 mM as filed; unlikely as a test dose) was -3953% and -3827%.
Cc1nc[nH]c1CN1CCCC12CCN(c1nc3ccccc3s1)CC2 was tested, and the “Percent Effect” value (10 mM as filed; unlikely as a test dose) was 73.34% and 82.13%.
CC(=O)NC1CCCN(C(=O)NCc2cccnc2N(C)C)C1 (configuration not stated) was tested, and the “Percent Effect” value was -28.43%.
With Cc1ccc(Nc2nccc(C3CCN(C(=O)CN)C3)n2)nc1.Cl (configuration not stated) the “Percent Effect” value (10 mM as filed; unlikely as a test dose) was 81.99% and 45.72% and 74.53%.
For OCC(CO)N1CCCC(Cc2cnc(Nc3ccccn3)cn2)C1 (configuration not stated), the “Percent Effect” value was 3.086%.
For CN(C)C(=O)CN1CCCCC1c1nc(N)ncc1-c1ccc(Cl)cc1 (configuration not stated), the “Percent Effect” value was -1.537%.
For CCCc1cc(CNC2CCN(c3nc4ccccc4s3)CC2)on1, the “Percent Effect” value (10 mM as filed; unlikely as a test dose) was 84.7% and 90.12%.
With Cc1noc(NC(=O)c2ccc(OC(F)(F)F)cc2)n1 the “Percent Effect” value was -13.94%.
In the case of c1ccc(-c2noc(CN3CCc4cncnc4C3)n2)nc1, the “Percent Effect” value (10 mM as filed; unlikely as a test dose) is reported as 68.57% and 81.28% and 66.45%.
COc1ccccc1-n1cc(C(=O)NCCCn2nc(C)nc2C)cn1 was tested, and the “Percent Effect” value was 3.022%.
CCOC(=O)c1ccc(NC(=O)Cn2cc(I)cn2)cc1 was tested, and the “Percent Effect” value (10 mM as filed; unlikely as a test dose) was -22.37% and -20.15% and -13.35%.
